The results in this text go back to PubChem BioAssay (EPA / NIEHS).

“And” between values parts separate entries of the source, which are not always exact repeats. Equal values may be shown once. Records with an inconclusive call do not appear. The source holds several records for some structures; these can differ, active in one and inactive in another. The source made the active and inactive calls. The calls were made as follows, unless noted: active = hit-call score of the fitted dose curve at least 0.9, where 1 is the maximum; inactive = score below 0.9.

Test [1] is described as follows: CCTE_Deisenroth_AIME_384WELL_CTox_Active: Cytotoxicity Assessment (CTOX) in CCTE's 384-well Estrogen Receptor Transactivation Assay with AIME metabolic competence (metabolism positive), Deisenroth Lab (AID 2284037; active = hit-call score of the fitted dose curve at least 0.9, where 1 is the maximum;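 also: chemicals first conditioned 2 h by alginate-bound induced rat liver S9 before cells; activity means signal loss indicating cell death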). The gist of the method:
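Cytotoxicity in VM7Luc4E2 breast cells, 24 hour, measured as protease-substrate fluorescence loss, after 2-hour metabolic conditioning with induced rat hepatic S9 in alginate microspheres. Concentrations 0.002 - 200 uM, 10 points, bidirectional fitting.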

Test [2] is described as follows: CCTE_Deisenroth_AIME_384WELL_CTox_Inactive: Cytotoxicity Assessment (CTOX) in CCTE's 384-well Estrogen Receptor Transactivation Assay without AIME metabolic competence (metabolism negative), Deisenroth Lab (AID 2284039; active = hit-call score of the fitted dose curve at least 0.9, where 1 is the maximum;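 also: cell viability via live-cell protease substrate cleaved to fluorescent probe; cells exposed 24 h to medium preincubated 2 h with alginate-water beads without S9; loss of fluorescence signal means loss of viability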). The gist of the method:
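Fluorescent protease-substrate viability readout after 24 h exposure of VM7Luc4E2 cells to conditioned medium. Chemicals (0.002–200 uM) first sat 2 h over alginate-water beads, no S9. Data fitted bidirectionally, loss of signal meaning viability loss.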

For test [3], the target named is Estrogen receptor (Homo sapiens) (UniProt P03372). Briefly: CCTE_Deisenroth_AIME_384WELL_LUC_Shift: CCTE's 384-well Estrogen Receptor Transactivation Assay with AIME metabolic competence data shift (ERTA luciferase; difference in metabolism positive and negative), Deisenroth Lab (AID 2284041).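 Also: shift is response with S9 minus without S9 so positive means metabolism raised ER signal.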 The gist of the method:
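Test chemicals (0.002–200 uM, 10-point) were pre-incubated 2 h with alginate microspheres containing phenobarbital/beta-naphthoflavone-induced male Sprague Dawley rat liver S9 or water, then medium was transferred to VM7Luc4E2 cells for 24 h luciferase readout; shift = S9-positive minus S9-negative normalized response.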

Test [4] in a line: CCTE_Shafer_MEA_dev_firing_rate_mean: CCTE's Neural Network Formation Assay for Mean Firing Rate, Shafer Lab (AID 2284031).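 As to AC50: curve fitted for loss of firing so AC50 reflects decreased mean firing rate.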 The gist of the method: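 Extracellular spike frequency, AUC over DIV 5–12 recordings, in rat cortical neuron MEA cultures dosed from plating; loss direction vs DMSO.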
Test [5] in a line: CCTE_Shafer_MEA_dev_per_burst_spike_percent: CCTE's Neural Network Formation Assay for Percent of Spikes in a Burst, Shafer Lab (AID 2284032).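 As to AC50: fitted as a decrease in burst spike percentage below DMSO baseline.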 In short, it runs like this:
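Value is trapezoidal AUC over recordings on days 5, 7, 9 and 12 of the well-mean fraction of spikes falling in single-electrode bursts; rat cortical cultures exposed continuously from plating, treatment renewed DIV 5 and 9, fitted downward against DMSO.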

The target of test [6] is Estrogen receptor (Homo sapiens) (UniProt P03372). Briefly: CCTE_Deisenroth_AIME_384WELL_LUC_Inactive: CCTE's 384-well Estrogen Receptor Transactivation Assay without AIME metabolic competence (ERTA luciferase; metabolism negative), Deisenroth Lab (AID 2284038; active = hit-call score of the fitted dose curve at least 0.9, where 1 is the maximum;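 also: VM7Luc4E2 breast cells given medium preincubated 2 h with S9-free microspheres; hits raise estrogen receptor luciferase signal so potencies reflect agonists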). The gist of the method:
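Metabolism-negative mode: AIME lids stamped in alginate-water, no hepatic S9. 2 h chemical incubation → medium onto VM7Luc4E2 ERTA, 24 h. Readout luciferase luminescence; gain-of-signal fit vs 17beta-estradiol. Conc. 0.002 - 200 uM.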

Test [7] can be described thus: CCTE_Shafer_MEA_dev_active_electrodes_number: CCTE's Neural Network Formation Assay for Number of Active Electrodes, Shafer Lab (AID 2284040; active = hit-call score of the fitted dose curve at least 0.9, where 1 is the maximum;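 as to AC50: potency for loss of active electrodes versus DMSO so lower counts are hits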). The gist of the method: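 Developing rat cortical networks on MEAs, exposed DIV 0–12. Value is the AUC of active-electrode counts (≥5 spikes/min) from days 5, 7, 9, 12, relative to DMSO.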
Test [8] can be described thus: CCTE_Shafer_MEA_dev_burst_rate: CCTE's Neural Network Formation Assay for Burst Rate, Shafer Lab (AID 2284042).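 As to AC50: potency for loss of burst rate below DMSO control.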 The gist of the method: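 Exposure ran continuously over 12 days of network development in rat cortical cultures, with compound refreshed during full media changes on DIV 5 and 9. Single-electrode bursts per recording time, well-mean over active electrodes, trapezoidal AUC across days 5–12, fitted downward relative to DMSO.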

Test [9] in a line: CCTE_Shafer_MEA_dev_bursting_electrodes_number: CCTE's Neural Network Formation Assay for Number of Bursting Electrodes, Shafer Lab (AID 2284043; active = hit-call score of the fitted dose curve at least 0.9, where 1 is the maximum;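 as to AC50: potency is for loss of bursting electrodes relative to DMSO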). In short, it runs like this:
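Number of electrodes reaching ≥1 burst every 2 min was recorded at DIV 5, 7, 9 and 12 and collapsed as trapezoidal area under the curve. Cultures were rat cortical neurons on MEA plates, dosed continuously from plating with medium and treatment refreshed on DIV 5 and 9.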

The nature of test [10]: CCTE_Shafer_MEA_dev_per_burst_interspike_interval: CCTE's Neural Network Formation Assay for Burst Interspike Interval, Shafer Lab (AID 2284044).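 As to AC50: potency for a decrease of within-burst interspike interval below DMSO level.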 In short, it runs like this:
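Mean interspike interval within single-electrode bursts, averaged over bursting electrodes, from rat cortical cultures on MEA plates recorded on days 5, 7, 9 and 12. Continuous compound exposure from plating; trapezoidal AUC fitted downward relative to DMSO.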

Test [11] is described as follows: CCTE_Shafer_MEA_dev_burst_duration_mean: CCTE's Neural Network Formation Assay for Mean Burst Duration, Shafer Lab (AID 2284045).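 As to AC50: curve fitted for loss meaning shorter burst duration than DMSO.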 The gist of the method: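 Mean single-electrode burst duration (first to last spike), averaged over bursting electrodes per well, then integrated as area-under-curve across recordings at days 5, 7, 9 and 12. Rat cortical cultures on MEAs, compound present from plating, refreshed at feeds.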

Test [12] can be described thus: CCTE_Shafer_MEA_dev_interburst_interval_mean: CCTE's Neural Network Formation Assay for Mean Interburst Interval, Shafer Lab (AID 2284046).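 Also: well-mean interburst interval of bursting electrodes as AUC over four recording days; curve fitted for decrease in interburst interval relative to DMSO.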 The gist of the method:
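Primary rat cortical neurons on PEI-coated 48-well MEA plates (laminin added with cells at plating) (16 electrodes/well), exposed from plating day 0 with renewal at DIV 5 and 9. Mean inter-burst interval averaged over bursting electrodes, AUC across days 5, 7, 9, 12; DMSO baseline.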

Test [13] in a line: CCTE_Shafer_MEA_dev_inter_network_spike_interval_mean: CCTE's Neural Network Formation Assay for Mean Inter-network Spike Interval, Shafer Lab (AID 2284047). In short, it runs like this:
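Mean time between consecutive network-spike peaks, recorded extracellularly (adaptive spike detection) on DIV 5, 7, 9 and 12, summarized as trapezoidal AUC. Rat cortical cultures on MEAs dosed continuously days 0–12, re-dosed at feeds; loss-of-signal fit relative to DMSO.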

The nature of test [14]: CCTE_Shafer_MEA_dev_network_spike_number: CCTE's Neural Network Formation Assay for Number of Network Spikes, Shafer Lab (AID 2284048).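 Also: synchronized bursts across electrodes counted on days 5 7 9 12 and integrated as AUC.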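 As to AC50: fit as a loss of signal meaning fewer network spikes than DMSO.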 The gist of the method:
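Number of network spikes (coordinated firing across electrodes) recorded on days 5, 7, 9 and 12 and summarised as area under the curve. Rat cortical cultures on MEA, continuous compound exposure with full medium/treatment exchange at DIV 5 and 9.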

Test [15] can be described thus: CCTE_Shafer_MEA_dev_network_spike_peak: CCTE's Neural Network Formation Assay for Mean Number of Electrodes in Network Spike, Shafer Lab (AID 2284049).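 As to AC50: fitted for loss of signal meaning fewer electrodes in network spikes than DMSO.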 The gist of the method:
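Rat cortical primary culture, 1.5 x 10^5 cells/well, 48-well MEA (16 electrodes/well). Dosing day 0 through DIV 12, full media/compound exchange DIV 5, 9. AxIS adaptive spike detection; AUC over days 5/7/9/12; loss-of-signal vs DMSO.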

Test [16] can be described thus: CCTE_Shafer_MEA_acute_cross_correlation_HWHM: CCTE's Neural Acute Assay for Cross Correlation at Half Width at Half Maximum, Shafer Lab (AID 2284026).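 Also: percent change per well from pre-dose baseline in spike cross-correlogram half width; hits are a decrease in cross-correlogram half width relative to DMSO.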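 As to outcome: spontaneous network firing of rat primary cortical neurons on multiwell microelectrode arrays.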 The gist of the method: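 Per-well percent change in cross-correlogram half width at half maximum, derived from 40-min recordings before and after compound (0.03-40 uM) at 37 C. Cultures were rat cortical neurons, DIV 13 or 15, with adaptive spike detection at 8x rms.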

Test [17] can be described thus: CCTE_Shafer_MEA_acute_synchrony_index: CCTE's Neural Acute Assay for Synchrony, Shafer Lab (AID 2284027).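 Also: network synchrony index of spontaneous spiking in primary rat cortical neurons on MEAs; fitted for loss of signal so actives lower synchrony relative to DMSO.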 The gist of the method: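 Acute exposure of rat primary cortical neurons (DIV 13 or 15) at 0.03-40 uM. Synchrony index, 40 min before vs after, as % change relative to DMSO control.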

Sequence of Estrogen receptor (Homo sapiens) (P03372 whole entry, looked up): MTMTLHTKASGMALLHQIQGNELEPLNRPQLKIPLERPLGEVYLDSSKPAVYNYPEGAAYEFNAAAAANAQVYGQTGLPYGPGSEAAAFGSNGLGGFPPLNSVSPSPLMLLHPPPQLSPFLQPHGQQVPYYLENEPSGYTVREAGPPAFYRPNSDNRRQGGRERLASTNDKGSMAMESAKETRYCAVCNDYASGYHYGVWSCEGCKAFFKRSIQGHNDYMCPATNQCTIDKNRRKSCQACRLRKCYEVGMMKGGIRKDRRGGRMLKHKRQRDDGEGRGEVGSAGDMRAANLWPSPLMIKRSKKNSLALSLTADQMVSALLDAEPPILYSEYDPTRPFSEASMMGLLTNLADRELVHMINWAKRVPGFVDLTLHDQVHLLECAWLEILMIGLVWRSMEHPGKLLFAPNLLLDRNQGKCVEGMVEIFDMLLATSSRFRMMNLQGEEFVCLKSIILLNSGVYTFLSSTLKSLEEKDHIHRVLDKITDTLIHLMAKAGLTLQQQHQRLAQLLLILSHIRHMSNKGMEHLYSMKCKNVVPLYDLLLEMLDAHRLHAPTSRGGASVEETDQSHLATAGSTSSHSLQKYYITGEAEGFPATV

`CCc1nn(C)c(C(=O)NCc2ccc(C(C)(C)C)cc2)c1Cl`: the AC50 (as a rule, the midpoint of the concentration-response curve, whichever way the signal moves) in test [1] is 1.82 µM (active). In addition, the compound was classed as inactive in test [2] and in test [3].
As to `C=CC1(C)OC(=O)N(c2cc(Cl)cc(Cl)c2)C1=O` (stereo unspecified), the call in test [4], in [5], in test [2], in [8], in [10] and in test [11] was inactive. Also, the call in [12], in test [13] and in [14] was inactive. In addition, the AC50 in [6] was 63.4 µM (active); in test [7], 50 µM (active); in [3], 42.4 µM (active); in test [9] it was 21.6 µM (active); in [15], 50 µM (active).
In the case of `CC1=C(C(=O)Nc2ccccc2)SCCO1`, the compound was called inactive in test [6] and in test [3].
For the compound `CCON=C(CC)C1=C(O)CC(c2c(C)cc(C)cc2C)CC1=O` (stereo unspecified), the compound was called inactive in [1] and in test [3].
For `CCCCNC(=O)n1c(NC(=O)OC)nc2ccccc21`, the compound was classed as inactive in test [4], in test [8], in [10], in test [11], in test [12] and in test [13]. Moreover, the compound was classed as inactive in test [14]. Besides, the AC50 in test [5], in [7], in test [9] and in test [15] was 15 µM (active) in each case.
Consider `CNC(=O)ON=CC(C)(C)SC`, for which the compound was called inactive in [16], in [17], in [4], in test [5], in test [7] and in [8]. Besides, the result in test [10], in test [11], in test [12], in test [13], in test [14] and in [15] was inactive.
As to `COP(=S)(OC)Oc1nc(Cl)c(Cl)cc1Cl`, the compound was classed as inactive in test [16], in [17], in [4], in [5], in [7] and in [8]. The call in test [9], in test [10], in test [11], in test [12], in test [13] and in test [14] was inactive. Further, the result in [15] was inactive.
Consider `C#CCOS(=O)OC1CCCCC1Oc1ccc(C(C)(C)C)cc1` (stereo unspecified), for which the AC50 in test [16] was 20 µM (active); in test [17], 32.5 µM (active); in [1], 18.6 µM (active). Besides, the call in test [2] and in [3] was inactive.
For `CC(Oc1ccc(Cl)cc1Cl)C(=O)O` (stereo unspecified), the compound was called inactive in test [16], in test [17], in test [6] and in [3].
With `N#Cc1cc(Br)c(O)c(Br)c1`, the outcome in test [1], in [2] and in [3] was inactive.
Regarding `CCOC(=O)CC(SP(=S)(OC)OC)C(=O)OCC` (stereo unspecified), the call in test [4], in [10], in [11], in [13] and in test [14] was inactive. Further, the AC50 in [5] is 20.9 µM (active) and 15 µM (active); in test [7], 17.1 µM (active) and 6.38 µM (active); in [8], 22.7 µM (active) and 2.98 µM (active); in [9], 14.9 µM (active) and 4.64 µM (active); in [10], 3.72 µM (active); in [12], 16.8 µM (active) and 15 µM (active). For the same compound, the AC50 was 11.7 µM (active) in [14]; 14.2 µM (active) and 8.93 µM (active) in test [15].
With `CCOc1cc(Oc2ccc(C(F)(F)F)cc2Cl)ccc1[N+](=O)[O-]`, the AC50 in [4] is 12.8 µM (active); in test [5], 12.8 µM (active); in test [7] it was 4.91 µM (active); in test [8], 9.62 µM (active); in [9], 5.27 µM (active); in [10], 11.4 µM (active). Besides, the AC50 in test [11] is 6.99 µM (active); in test [12] it was 4.76 µM (active); in [14], 6.09 µM (active); in test [15], 6.67 µM (active). For the same compound, the call in [1], in test [2], in test [3] and in test [13] was inactive.
